ADAM10 inh – ADAM10 inhibition, QFRET primary screen; O14672; AID 720582; recombinant ADAM10, EDANS/DABCYL FRET peptide cleavage, 3 h; 370,000 tested, 0.62% active; inhibition, % at 7 µM;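 active means inhibition above a per-campaign cutoff equal to the mean of compounds falling between control-based bounds plus 3 SD, cut at about 20% in these data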;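 further: 0% = DMSO wells while the 100% control is not disclosed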
KLK7 zymogen act – activators of human kallikrein-7 zymogen | 370,000 tested, 0.9% active | purified proKLK7, EDANS-DABCYL substrate fluorescence; 100% is mature enzyme control, 0% vehicle | activation, % at 7 µM | P49862;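 active means activation above the mean of all tested compounds plus 3 SD, computed per campaign excluding outliers beyond control limits, cut at about 13% in these data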
PLCb3 inh – PLC-beta3 (human) inhibition, primary screen; Q01970; Purified PLC-beta3, fluorogenic substrate, fluorescence; inhibition, % at 12.2 µM; 370,000 tested, 0.18% active; in the data active means inhibition above about 11%;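 further: 0% = median of compound wells on plate and 100% = full blocker control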
PLC-gamma1 inh – blocks human PLC-gamma1 enzyme activity; P19174; purified PLC-gamma1, fluorogenic substrate, fluorescence; 370,000 tested, 0.84% active; inhibition, % at 12.2 µM; AID 720700; in the data active means inhibition above about 9.5%
ADAM17 inh – ADAM17 inhibition, QFRET primary screen | P78536 | recombinant ADAM17, EDANS/DABCYL FRET peptide cleavage | inhibition, % at 6.95 µM | 370,000 tested, 0.83% active;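 active means inhibition above the mean of compounds lying between control limits plus 3 SD, set per campaign, cut at about 8.5% in these data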;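 further: 0% = DMSO-only wells as the low control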
proKLK7 act conf – proKLK7 activation, confirmation; purified proKLK7, EDANS-DABCYL substrate fluorescence; scaled: vehicle 0, mature enzyme 100; shares compounds with KLK7 zymogen act; 3,200 tested, 68% active; activation, % at 7 µM; AID 686949;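 active means activation, as change over the incubation, above the mean of all tested compounds plus 3 SD, cut at about 13% in these data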
EDANS-DABCYL int – counter-screen for kallikrein-7 activators: EDANS-DABCYL optical interference; shares compounds with KLK7 zymogen act; EDANS-DABCYL substrate fluorescence interference, no enzyme, 4 h; solvent 0%, active enzyme control 100%; activation, % at 7 µM; 3,200 tested, 80% active; AID 686952;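 active means activation above the all-compound mean plus 3 SD, ignoring values outside control-based bounds, cut at about 4.8% in these data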;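 further: value is the 4 h activation minus the activation read at time zero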
Starred values were filed as active, the others as inactive; i = inactive; · = not tested or not shown. Hits are enriched below; roughly 2.9% of the tested compounds scored in any of these assays.

SMILES | ADAM10 inh | KLK7 zymogen act | PLCb3 inh | PLC-gamma1 inh | ADAM17 inh | proKLK7 act conf | EDANS-DABCYL int
CC(C)n1c(=N)c(C(=O)NCCc2ccccc2)cc2c(=O)n3ccccc3nc21 | i | 133.5* | i | i | i | -51.4 | -64.4
COc1ccc(OC)c(/C=N\NC(=O)c2ccc(=O)n(C)c2)c1 | -130.8 | 16.2* | -123.7 | -116.2 | -37.9 | 11.8 | 10.1*
COc1cc2c(cc1NC(=O)CSc1nnc(-c3cccnc3)n1-c1ccc(Br)cc1)oc1ccccc12 | 5.6 | 0.5 | 1.6 | 0.0 | 0.3 | · | ·
Cc1oc2c(C)c3oc(=O)c4c(c3cc2c1C)CCC4 | -11.2 | -0.2 | -12.8 | -12.4 | -5.5 | · | ·
Cc1ccc2occ(/C=N/NC(=O)c3ccc(O)cc3)c(=O)c2c1 | -3.4 | 22.5* | -15.6 | -3.1 | -3.4 | 52.9* | 51.0*
CCN(CC)C(=O)[C@H]1C[C@H](CC(=O)NCCc2ccccn2)C(=O)N2CCc3c([nH]c4cc(-c5ccco5)ccc34)[C@]12C | i | 147.2* | i | i | -151.3 | 64.4* | 78.9*
CCn1c2ccccc2c2cc(NC(=O)CN3CCCC3)ccc21 | -7.7 | 81.9* | -9.2 | -2.2 | -4.1 | -0.8 | -0.5
O=C(NCc1ccccc1F)c1ccc(S(=O)(=O)Nc2cccc(C(F)(F)F)c2)cc1 | 10.4 | -0.4 | -2.6 | -0.8 | 4.0 | · | ·
CC(=O)Nc1ccc(NC(=O)C(C)OC(=O)C2(c3ccc(Cl)cc3)CCCC2)cc1 (stereo not drawn) | 10.2 | -0.6 | 2.7 | 1.3 | -7.3 | · | ·
N#C/C(=C(/O)CCCl)c1ccccn1 | i | 208.6* | i | i | i | 389.0* | 395.1*
COc1cc2cc(Oc3ccc4ccc(=O)oc4c3)c(=O)oc2cc1O[C@@H]1O[C@H](CO)[C@@H](O)[C@H](O)[C@H]1O | -224.7 | 25.4* | -165.8 | -120.3 | -60.9 | 36.0* | 48.8*
O=c1c2cc(N3CCOCC3)ccc2[nH]c(=S)n1CCN1CCCC1 | -194.0 | 80.0* | i | i | -68.7 | 45.6* | 53.6*
CC(C)NS(=O)(=O)c1ccc(Oc2ncc(C(F)(F)F)cc2Cl)cc1 | 11.9 | 0.6 | 2.3 | 8.0 | 7.5 | · | ·
CCc1ncc(C(O)c2ccc(Cl)cc2)n1Cc1ccccc1 (stereo not drawn) | -16.8 | -0.7 | -1.1 | 1.0 | -3.5 | · | ·
CCOC(=O)N1CCN(C(=O)c2ccc(CS(=O)Cc3ccc(C)cc3)o2)CC1 (stereo not drawn) | -6.7 | -0.4 | -3.6 | -2.9 | -4.5 | · | ·
COc1ccc(-c2nc3ccc(N4CCN(C)CC4)cc3c(=O)[nH]2)cc1 | -315.1 | 14.2* | -364.2 | -321.3 | -118.0 | 3.2 | 5.5*
CNc1cc(C)c(C#N)c2nc3ccccc3n12 | i | 33.3* | i | i | i | 93.3* | 77.2*
O=C(NCCc1ccc(F)cc1)c1coc(=O)c(Br)c1 | -463.1 | 12.7* | -149.4 | -122.1 | -188.2 | 30.2* | 29.4*
Nc1nc2c(ncn2[C@@H]2O[C@H](C(=O)NCCc3c[nH]c4ccccc34)[C@@H](O)[C@H]2O)c(=O)[nH]1 | -1.7 | -0.1 | 2.2 | 0.9 | 4.1 | · | ·
CN1C2=N[C@@H](c3cccc(C(F)(F)F)c3)CC(=O)N2/C(=C\c2ccccc2)[C@H]1c1ccccc1 | 6.3 | · | -12.2 | -3.4 | -0.1 | · | ·
O=C(CN1C(=O)NC2(CCCC2)C1=O)Oc1ccc2ccc(=O)oc2c1 | i | 67.0* | i | i | i | 63.1* | 71.6*
O=C(Cc1cccc2ccccc12)NN1C(=O)CSC1=S | -0.7 | 0.8 | -6.3 | -10.1 | -3.0 | · | ·
Cn1c(=O)c2c(ncn2CCC(=O)N/N=C/c2ccncc2)n(C)c1=O | -1.1 | -0.2 | -4.4 | 3.5 | -0.5 | · | ·
CN1CCSc2ccc(C(=O)Nc3cc(F)ccc3F)cc21 | -239.6 | 15.5* | i | i | -67.5 | 11.1 | 12.2*
CCOC(=O)C1=CCC(c2cc3ccc(OC)cc3n2C(=O)OC(C)(C)C)NC1 (stereo not drawn) | -70.5 | 0.1 | -486.7 | -357.6 | -37.1 | · | ·
SMILES | ADAM10 inh | KLK7 zymogen act | PLCb3 inh | PLC-gamma1 inh | ADAM17 inh | proKLK7 act conf | EDANS-DABCYL int
CC(C)N(C(=O)[C@H]1C[C@H](CC(=O)NCCc2ccccn2)C(=O)N2CCc3c([nH]c4cc(-c5ccco5)ccc34)[C@]12C)C(C)C | i | 183.8* | i | i | -458.2 | 28.7* | 29.9*
Cc1cc(=O)oc2c3c(cc(OCC(=O)NCC(=O)O)c12)OC(C)(C)CC3 | i | 43.2* | i | i | i | 66.0* | 79.4*
CCN(CC)c1ccc(Nc2cc3n(c(=O)n2)CCc2cc(OC)c(OC)cc2-3)cc1 | -121.9 | 21.4* | -222.9 | -162.2 | -55.9 | 71.8* | 74.5*
COc1ccc(OC)c(/C=N/NC2=NS(=O)(=O)c3ccccc32)c1 | -19.1 | 50.7* | -79.8 | -53.0 | -6.2 | 51.7* | 45.5*
CCCC1CCC2(CC1)CCC2OC(=S)Nc1cccc(C(F)(F)F)c1 (stereo not drawn) | -9.8 | · | 0.9 | 0.7 | -2.1 | · | ·
FC(F)(F)c1cccc(NC(=S)NCc2ccccn2)c1 | 7.5 | -0.3 | 1.3 | -0.3 | 0.8 | · | ·
COc1ccc(C(=O)n2cc(C(=O)c3cc(C)ccc3O)cn2)cc1OC | -1.2 | 21.5* | -9.0 | -8.6 | -2.9 | 55.5* | 49.2*
COc1cccc(C(O)c2nc(-c3ccccc3OC)cs2)c1 (stereo not drawn) | -3.1 | 0.1 | 0.3 | 2.7 | -2.6 | · | ·
O=C(O)c1ccc2c3c(cccc13)C(=O)N(c1ccccc1)C2=O | -24.2 | -0.1 | -8.6 | -7.0 | -8.0 | · | ·
C#CCN(C[C@H]1[C@H](OC(=O)NCc2ccc(OC)c(OC)c2)[C@H](OC(=O)NCc2ccc(OC)c(OC)c2)C[C@@H](C(=O)OC)[C@H]1C(=O)OC)S(=O)(=O)c1ccc(C)cc1 | 8.8 | 0.7 | 7.0 | 2.5 | 3.6 | · | ·
Cc1ccc(NC(=O)CN(C)C(=O)c2cccc(Br)c2)cc1 | 6.0 | 0.2 | -6.2 | -1.2 | -4.8 | · | ·
CCc1cc(=O)oc2c(CN3CCN(C)CC3)c(O)c(Cl)cc12 | i | 69.0* | i | i | i | 62.3* | 69.8*
C[C@@H]1OC(C2CCCCC2)N(C)[C@H]2C[C@H]3c4[nH]c5cccc(-c6ccccc6)c5c4CCN3C(=O)[C@@H]12 (stereo partly drawn) | i | -60.1 | -281.5 | -233.2 | -186.2 | · | ·
CCOC(=O)N1CCN(S(=O)(=O)c2ccc(C(=O)Nc3sc4c(c3C(N)=O)CC(C)(C)NC4(C)C)cc2)CC1 | -27.6 | 56.9* | -201.3 | -175.9 | 1.0 | -32.6 | -5.1
COc1cccc(N2CC(=O)N(NC(=O)c3sc4nc(C)cc(C)c4c3N)CC2=O)c1 | i | 56.3* | i | i | -282.2 | 15.9* | 21.6*
Nc1nc2sc3c(c2cc1C(=O)N1CCOCC1)CCCC3 | i | 13.5* | -440.6 | -347.8 | -167.7 | 11.7 | 14.4*
CC(=O)Nc1ncnc2c1c(-c1ccc(Cl)cc1)nn2C(C)(C)C | -363.4 | 13.4* | -256.5 | -181.1 | -104.6 | 1.3 | 0.3
Cc1cccc(-n2c(O)c(C=Nc3ccccc3)c3ccccc3c2=O)n1 | -263.8 | 16.9* | -228.9 | -217.6 | -96.0 | 15.1* | 16.3*
CCCNC(=O)C1(C)CCN(Cc2cc(-c3ccccc3)on2)C1 (stereo not drawn) | -28.0 | -0.8 | 0.1 | 0.2 | -4.0 | · | ·

Screening results deposited in PubChem BioAssay by The Scripps Research Institute Molecular Screening Center.
